# Results reported in the supplement of paper PMC4466140.
# What was measured:
# Experiment in all cases: SPOT peptide array binding signal intensity (averaged, normalized) (arbitrary units (background-subtracted, floor 0; scale differs between SH3 domains)); higher = stronger binding of the SH3 domain to the peptide
# [1] = biological target: AgAbp1
# Procedure, shortened: (§1)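 Peptides were synthetic 15-mers on cellulose membranes, with every cysteine replaced by serine. They were incubated overnight at 4°C with GST-SH3 domains from four yeast species at 10 μg/ml in TBS-based blocking buffer. Binding signal, the replicate-averaged normalized and background-subtracted spot intensity, is in arbitrary units that differ between domains.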
# [2] = biological target: AgBbc1
# Procedure, shortened: as §1
# [3] = biological target: AgBem1-D1
# Procedure, shortened: as §1
# [4] = biological target: AgBzz1-D1
# Procedure, shortened: as §1
# [5] = biological target: AgBzz1-D2
# Procedure, shortened: as §1
# [6] = biological target: AgCyk3
# Procedure, shortened: as §1
# [7] = biological target: AgFus1
# Procedure, shortened: as §1
# [8] = biological target: AgHof1
# Procedure, shortened: as §1
# [9] = biological target: AgHse1
# Procedure, shortened: as §1
# [10] = biological target: AgLsb1
# Procedure, shortened: as §1
# [11] = biological target: AgLsb4
# Procedure, shortened: as §1
# [12] = biological target: AgMyo5
# Procedure, shortened: as §1
# [13] = biological target: AgNbp2
# Procedure, shortened: as §1
# [14] = biological target: AgRvs167
# Procedure, shortened: as §1
# [15] = biological target: AgSho1
# Procedure, shortened: as §1
# [16] = biological target: AgSla1-D1-D2
# Procedure, shortened: as §1
# [17] = biological target: AgSla1-D3
# Procedure, shortened: as §1
# [18] = biological target: CaAbp1-D1
# Procedure, shortened: as §1
# [19] = biological target: CaAbp1-D2
# Procedure, shortened: as §1
# [20] = biological target: CaBbc1
# Procedure, shortened: as §1
# [21] = biological target: CaBem1-D1
# Procedure, shortened: as §1
# [22] = biological target: CaBzz1-D1
# Procedure, shortened: as §1
# [23] = biological target: CaBzz1-D2
# Procedure, shortened: as §1
# [24] = biological target: CaCyk3
# Procedure, shortened: as §1
# [25] = biological target: CaFus1
# Procedure, shortened: as §1
# [26] = biological target: CaHof1
# Procedure, shortened: as §1
# [27] = biological target: CaHse1
# Procedure, shortened: as §1
# [28] = biological target: CaLsb1
# Procedure, shortened: as §1
# [29] = biological target: CaLsb4
# Procedure, shortened: as §1
# [30] = biological target: CaMyo5
# Procedure, shortened: as §1
# [31] = biological target: CaNbp2
# Procedure, shortened: as §1
# [32] = biological target: CaRvs167
# Procedure, shortened: as §1
# [33] = biological target: CaRvs167-3
# Procedure, shortened: as §1
# [34] = biological target: CaSho1
# Procedure, shortened: as §1
# [35] = biological target: CaSla1-D1-D2
# Procedure, shortened: as §1
# [36] = biological target: CaSla1-D3
# Procedure, shortened: as §1
# [37] = biological target: ScAbp1
# Procedure, shortened: as §1
# [38] = biological target: ScBbc1
# Procedure, shortened: as §1
# [39] = biological target: ScBem1-D1
# Procedure, shortened: as §1
# [40] = biological target: ScBzz1-D1
# Procedure, shortened: as §1
# [41] = biological target: ScBzz1-D2
# Procedure, shortened: as §1
# [42] = biological target: ScCyk3
# Procedure, shortened: as §1
# [43] = biological target: ScFus1
# Procedure, shortened: as §1
# [44] = biological target: ScHof1
# Procedure, shortened: as §1
# [45] = biological target: ScHse1
# Procedure, shortened: as §1
# [46] = biological target: ScLsb1
# Procedure, shortened: as §1
# [47] = biological target: ScLsb2
# Procedure, shortened: as §1
# [48] = biological target: ScLsb3
# Procedure, shortened: as §1
# [49] = biological target: ScLsb4
# Procedure, shortened: as §1
# [50] = biological target: ScMyo3
# Procedure, shortened: as §1
# [51] = biological target: ScMyo5
# Procedure, shortened: as §1
# [52] = biological target: ScNbp2
# Procedure, shortened: as §1
# [53] = biological target: ScPex13
# Procedure, shortened: as §1
# [54] = biological target: ScRvs167
# Procedure, shortened: as §1
# [55] = biological target: ScSho1
# Procedure, shortened: as §1
# [56] = biological target: ScSla1-D1-D2
# Procedure, shortened: as §1
# [57] = biological target: ScSla1-D3
# Procedure, shortened: as §1
# [58] = biological target: SpAbp1-D1
# Procedure, shortened: as §1
# [59] = biological target: SpBbc1
# Procedure, shortened: as §1
# [60] = biological target: SpBzz1-D1
# Procedure, shortened: as §1
# [61] = biological target: SpBzz1-D2
# Procedure, shortened: as §1
# [62] = biological target: SpCyk3
# Procedure, shortened: as §1
# [63] = biological target: SpHof1
# Procedure, shortened: as §1
# [64] = biological target: SpHof1-2
# Procedure, shortened: as §1
# [65] = biological target: SpHof1-3
# Procedure, shortened: as §1
# [66] = biological target: SpHse1
# Procedure, shortened: as §1
# [67] = biological target: SpLsb1
# Procedure, shortened: as §1
# [68] = biological target: SpLsb4
# Procedure, shortened: as §1
# [69] = biological target: SpMyo1
# Procedure, shortened: as §1
# [70] = biological target: SpNbp2
# Procedure, shortened: as §1
# [71] = biological target: SpPex13
# Procedure, shortened: as §1
# [72] = biological target: SpRvs167
# Procedure, shortened: as §1
# [73] = biological target: SpSla1-D1-D2
# Procedure, shortened: as §1
# [74] = biological target: SpSla1-D3
# Procedure, shortened: as §1
binder,measurement,setting,value
QPWTDQFEKLEKEVS,SPOT peptide array binding signal intensity,[1],≤ 0
same,SPOT peptide array binding signal intensity,[2],≤ 0
same,SPOT peptide array binding signal intensity,[3],15
same,SPOT peptide array binding signal intensity,[4],≤ 0
same,SPOT peptide array binding signal intensity,[5],22
same,SPOT peptide array binding signal intensity,[6],1.5
same,SPOT peptide array binding signal intensity,[7],≤ 0
same,SPOT peptide array binding signal intensity,[8],≤ 0
same,SPOT peptide array binding signal intensity,[9],26
same,SPOT peptide array binding signal intensity,[10],≤ 0
same,SPOT peptide array binding signal intensity,[11],≤ 0
same,SPOT peptide array binding signal intensity,[12],1.5
same,SPOT peptide array binding signal intensity,[13],≤ 0
same,SPOT peptide array binding signal intensity,[14],0.167
same,SPOT peptide array binding signal intensity,[15],≤ 0
same,SPOT peptide array binding signal intensity,[16],≤ 0
same,SPOT peptide array binding signal intensity,[17],≤ 0
same,SPOT peptide array binding signal intensity,[18],≤ 0
same,SPOT peptide array binding signal intensity,[19],≤ 0
same,SPOT peptide array binding signal intensity,[20],3.5
same,SPOT peptide array binding signal intensity,[21],≤ 0
same,SPOT peptide array binding signal intensity,[22],≤ 0
same,SPOT peptide array binding signal intensity,[23],≤ 0
same,SPOT peptide array binding signal intensity,[24],≤ 0
same,SPOT peptide array binding signal intensity,[25],≤ 0
same,SPOT peptide array binding signal intensity,[26],0.5
same,SPOT peptide array binding signal intensity,[27],≤ 0
same,SPOT peptide array binding signal intensity,[28],0.5
same,SPOT peptide array binding signal intensity,[29],≤ 0
same,SPOT peptide array binding signal intensity,[30],≤ 0
same,SPOT peptide array binding signal intensity,[31],23
same,SPOT peptide array binding signal intensity,[32],1.33
same,SPOT peptide array binding signal intensity,[33],0.5
same,SPOT peptide array binding signal intensity,[34],≤ 0
same,SPOT peptide array binding signal intensity,[35],≤ 0
same,SPOT peptide array binding signal intensity,[36],≤ 0
same,SPOT peptide array binding signal intensity,[37],1
same,SPOT peptide array binding signal intensity,[38],4.75
same,SPOT peptide array binding signal intensity,[39],≤ 0
same,SPOT peptide array binding signal intensity,[40],21
same,SPOT peptide array binding signal intensity,[41],11
same,SPOT peptide array binding signal intensity,[42],≤ 0
same,SPOT peptide array binding signal intensity,[43],≤ 0
same,SPOT peptide array binding signal intensity,[44],≤ 0
same,SPOT peptide array binding signal intensity,[45],67
same,SPOT peptide array binding signal intensity,[46],≤ 0
same,SPOT peptide array binding signal intensity,[47],≤ 0
same,SPOT peptide array binding signal intensity,[48],≤ 0
same,SPOT peptide array binding signal intensity,[49],3
same,SPOT peptide array binding signal intensity,[50],0.5
same,SPOT peptide array binding signal intensity,[51],0.75
same,SPOT peptide array binding signal intensity,[52],≤ 0
same,SPOT peptide array binding signal intensity,[53],181
same,SPOT peptide array binding signal intensity,[54],1
same,SPOT peptide array binding signal intensity,[55],≤ 0
same,SPOT peptide array binding signal intensity,[56],≤ 0
same,SPOT peptide array binding signal intensity,[57],16.2
same,SPOT peptide array binding signal intensity,[58],≤ 0
same,SPOT peptide array binding signal intensity,[59],1.5
same,SPOT peptide array binding signal intensity,[60],≤ 0
same,SPOT peptide array binding signal intensity,[61],≤ 0
same,SPOT peptide array binding signal intensity,[62],≤ 0
same,SPOT peptide array binding signal intensity,[63],≤ 0
same,SPOT peptide array binding signal intensity,[64],≤ 0
same,SPOT peptide array binding signal intensity,[65],≤ 0
same,SPOT peptide array binding signal intensity,[66],15.5
same,SPOT peptide array binding signal intensity,[67],≤ 0
same,SPOT peptide array binding signal intensity,[68],≤ 0
same,SPOT peptide array binding signal intensity,[69],≤ 0
same,SPOT peptide array binding signal intensity,[70],≤ 0
same,SPOT peptide array binding signal intensity,[71],≤ 0
same,SPOT peptide array binding signal intensity,[72],≤ 0
same,SPOT peptide array binding signal intensity,[73],3
same,SPOT peptide array binding signal intensity,[74],≤ 0
